Drawing on publication PMC12136788, this text covers binding signal for eleven molecules.

Numbering of substitutions follows the chain as printed. Over roughly 24,000 sequences, “enrichment r” has its median near 0.99; the highest 2% begin near 3.7. Shown is part of a subset that was picked to be rich in the highest values.

First the molecules themselves.
T1: UNK ZnF1-3 (human, UniProt Q9C0B0 31-174)
T1 sequence: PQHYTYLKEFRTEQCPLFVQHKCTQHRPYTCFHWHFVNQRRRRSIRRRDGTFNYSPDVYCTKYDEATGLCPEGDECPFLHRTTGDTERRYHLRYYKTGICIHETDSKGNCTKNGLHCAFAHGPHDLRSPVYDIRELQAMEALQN

B1: chr8:74858975:74858976:-_ENSG00000154582_ENST00000284811|hu_hu|FALSE|FALSE (ssRNA)
RNA: GGGAGUUCUACAGUCCGACGAUCAACCUUGUACGUAAAAUACAUGCAUACUUUCGAUAGCACAUGUGAAGGUAUCUCUCUAAAAUUGACCUCAUUGGUUUCGUUCUCAGCAAACUGACCUGGGCCACUCAACAUGGCUUUUAUCAACAGAGGAUUGAGCAUCA
B2: chr11:100882373:100882374:+_ENSMUSG00000019302_ENSMUST00000044721|mus_mus|mus_mus_mus_hu_True|38_68 (ssRNA)
RNA: GGGAGUUCUACAGUCCGACGAUCUUCCUGGUUUGUGUUGAUUUCCUUCAGUUCAUUUUCAAUCUUCUCGAAAUUGGCCUCUAAGUCAAUCAUGUCCCGAGGGAAGGGAACCUCUGGGUUUUCACCGGUGUCCAUAAUCGGAAUCAACAGAGGAUUGAGCAUCA
B3: chr17:56552419:56552420:-_ENSMUSG00000013236_ENSMUST00000086828|mus_mus|mus_mus_mus_hu_False|58_98 (ssRNA)
RNA: GGGAGUUCUACAGUCCGACGAUCAAAAAAUACACUAUAAAAAAAAAAUGAAAUGUCACGGGAUACAGUUACACUGACACUAUUAAAAGAAAGCUGGAUUCUGGUCCCAGCCCAGUGUCCCCAGGCUGCAGAGCGGGGAGGAGCCAACAGAGGAUUGAGCAUCA
B4: chr17:56552419:56552420:-_ENSMUSG00000013236_ENSMUST00000086828|mus_mus|mus_mus_mus_hu_False|58_58 (ssRNA)
RNA: B3 RNA with A38U, A39U
B5: 75889693_75893847_892_3pUTR_ENSG00000185009_ENST00000355264|human|control|control (ssRNA)
RNA: GGGAGUUCUACAGUCCGACGAUCCAGAUAGUUUAAUGCAAGCAUCAAUGACCCCCUGAAUUUCUGCAAAGACUGUAGAUCCUGAUUUAUCUAUAAUUGCGUCUAUUUCUUCAACAACAUCAAAAUAGGCUUCAUUGUUUGUGUCAACAGAGGAUUGAGCAUCA
B6: chr2:4828950:4828951:+_ENSMUSG00000026662_ENSMUST00000115019|mus_mus|FALSE|FALSE (ssRNA)
RNA: GGGAGUUCUACAGUCCGACGAUCAAAAUCUAGUCUCCCCCAAUAAAUUGUAUUUUAGGCAAAAUCCUCCCAAAUGCUUCUAAAAUAAUACUAAAAAGGGCAUCUGAUUAUACAAGAGCAAUUAAAAAAAUUAAAUAUUUAUUUCAACAGAGGAUUGAGCAUCA
B7: chr2:4828950:4828951:+_ENSMUSG00000026662_ENSMUST00000115019|mus_mus|motif|central (ssRNA)
RNA: B6 RNA with U80G, A81G
B8: 105548853_105553245_153_3pUTR_ENSMUSG00000068798_ENSMUST00000090678|mouse|control|control (ssRNA)
RNA: GGGAGUUCUACAGUCCGACGAUCAUUUUUCAACAAAAAUCCCCUGAACAAACUGAACUGUCAGAGCAGACUUCCCCACGCCUCCUGAACCAAGGACUACUAGCUUGUACUCACGCAUGAUGCGCUCUGUUUAAAUAUUGACAACAACAGAGGAUUGAGCAUCA
B9: chr10:112362630:112362631:-_ENSMUSG00000074748_ENSMUST00000099276|mus_mus|motif|central (ssRNA)
RNA: GGGAGUUCUACAGUCCGACGAUCGGAUUACUUAUUAAAAAAUAAGAAUCUCCAAAACAAAGGACAGUGGUGAAUUUCAAACGGCCCUCCCCCAAUGAUCCCAGCAUGCGAUAAUGCCAGGUAGUGGCCCCUGGGCAUGCGAUGCAACAGAGGAUUGAGCAUCA
B10: chr16:14299702:14299703:-_ENSMUSG00000022677_ENSMUST00000023357|mus_mus|FALSE|FALSE (ssRNA)
RNA: GGGAGUUCUACAGUCCGACGAUCCUCAAUUCAGAGUCCCUCUCCCCAAAUGACUCUAGCUUGUAUCAAGUUGAUAUAAAACUAGCCAGGGCAGGCAAUAAUAAUUCAGGUAUUUUUUAAAAAAUCAAACUUCAUAUAAAUUAACAACAGAGGAUUGAGCAUCA
B11: chr16:14299702:14299703:-_ENSMUSG00000022677_ENSMUST00000023357|mus_mus|motif|central (ssRNA)
RNA: B10 RNA with U82G, A83G

For this experiment, the target named is T1, UNK ZnF1-3. Description: nsRBNS (natural sequence RNA bind-n-seq); RBNS binding buffer (assumed for nsRBNS): 25 mM Tris pH 7.5, 150 mM KCl, 3 mM MgCl2, 0.01% Triton X-100, 500 ug/ml BSA, 20 U/ml SUPERase-In, 4 C; UNK is unkempt and MSI1 is Musashi-1; names of the RNAs are library labels; protein concentration not given here; high values mean tight binding.
For B1, the binding signal stood at 0.5 enrichment R.

Consider B2, for which the binding signal came to 0.443 enrichment R.

In the case of B3, the binding signal came out at 8.92 enrichment R.

As for B4, the binding signal stood at 3.59 enrichment R.

On to B5, for which the binding signal worked out at 0.939 enrichment R.

B6: the binding signal was 4.12 enrichment R.

B7 gave a binding signal of 14.3 enrichment R.

As for B8, the binding signal was 1.18 enrichment R.

As to B9, the binding signal stood at 0.719 enrichment R.

Regarding B10, the binding signal amounted to 3.28 enrichment R.

B11 came in with a binding signal of 3.78 enrichment R.
